Assay outcomes from PubChem BioAssay.
Sfp PPTase inh – qHTS Assay for Inhibitors of Bacillus subtilis Sfp phosphopantetheinyl transferase (PPTase) | Biochemical Sfp PPTase activity, qHTS | 4'-phosphopantetheinyl transferase ffp (Bacillus subtilis), Q9F4F7 | 310,000 compounds, 3.5% hits | AID 1490, 2009 | Potency, µM, actives largely listed as inhibitors;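 note: the enzyme is Sfp with the accession as filed and its product quenches rhodamine fluorescence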
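With Hepes-Na pH 7.6 buffer containing 10 mM MgCl2, Sfp (15 nM) modified BHQ-2-YbbR (12.5 uM) using rhodamine-CoA (5 uM). Two reads 30 minutes apart at 525/598 nm yielded each well's rate.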
HP1b binding inh – HTS for Inhibitors of HP1-beta Chromodomain Interactions with Methylated Histone Tails; Chromobox protein homolog 1 (Homo sapiens), P83916; AlphaScreen HP1-beta / biotin-H3K9me3 peptide binding; Potency, µM (doses to about 114 µM), most hits filed as inhibitors; 390,000 compounds, 0.56% hits; AID 540317, 2011; note: nearly all actives have a fitted effect of over 70% in size
Target sequence (P83916 whole entry, looked up): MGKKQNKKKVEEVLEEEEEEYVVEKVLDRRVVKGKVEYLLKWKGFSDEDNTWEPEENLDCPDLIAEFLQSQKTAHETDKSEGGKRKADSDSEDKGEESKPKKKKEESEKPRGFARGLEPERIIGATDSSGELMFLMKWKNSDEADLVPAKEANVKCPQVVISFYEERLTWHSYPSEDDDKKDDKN
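Compound inhibition of the preformed complex between 50 nM HP1-beta and 50 nM biotinylated H3K9me3 peptide was read by AlphaScreen. Buffer was PBS pH 7.4 with 0.01% Tween-20. Incubations ran 30 min at room temperature, with 10 ug/mL donor/acceptor beads.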
BAZ2B block – qHTS Assay for Inhibitors of BAZ2B. 360,000 compounds, 4.4% hits. AlphaScreen BAZ2B-H3K14Ac peptide displacement. Potency, µM (top dose mostly 114 µM), most hits filed as inhibitors. Bromodomain adjacent to zinc finger domain protein 2B (Homo sapiens), Q9UIF8; note: nearly all actives have a fitted effect of over 60% in size
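Protein-peptide AlphaScreen: BAZ2B 50 nM, b-H3K14Ac 50 nM, 1x PBS pH 7.4 + 0.01% Tween-20. Preincubation 30 min RT; cpd 30 min RT (top 110 uM); beads 20 min RT, light-protected.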
JMJD2A Tudor inh – qHTS Assay for Inhibitors of JMJD2A-Tudor Domain. Lysine-specific demethylase 4A (Homo sapiens), O75164. AlphaScreen JMJD2A-Tudor / H3K4me3 peptide binding. Potency, µM (doses to about 114 µM), actives largely listed as inhibitors. 390,000 compounds, 4.4% hits. AID 504339, 2011; note: nearly all actives have a fitted effect of over 50% in size
G9a block – qHTS Assay for Inhibitors of Histone Lysine Methyltransferase G9a. Histone-lysine N-methyltransferase EHMT2 (Homo sapiens), Q96KQ7. G9a H3K9 monomethylation, AlphaScreen, 2 h. Potency, µM (series often up to 102 µM), actives largely listed as inhibitors. 350,000 compounds, 8.8% hits. AID 504332, 2011; note: nearly all actives have a fitted effect of over 75% in size
Target sequence (Q96KQ7 913-1193 limits assumed): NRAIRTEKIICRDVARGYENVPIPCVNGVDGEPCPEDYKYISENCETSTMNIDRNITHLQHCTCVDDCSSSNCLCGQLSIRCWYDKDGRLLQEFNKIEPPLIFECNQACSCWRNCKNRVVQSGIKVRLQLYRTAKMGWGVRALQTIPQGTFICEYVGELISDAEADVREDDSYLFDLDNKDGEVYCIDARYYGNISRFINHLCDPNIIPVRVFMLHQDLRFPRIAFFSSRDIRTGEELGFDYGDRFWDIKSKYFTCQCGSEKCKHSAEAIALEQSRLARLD
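Chemiluminescent proximity detection of H3K9 monomethylation, read after 10 min bead incubation in the dark. Reaction: 20 nM G9a, 500 nM biotin-H3K9 peptide, 20 uM SAM cofactor, 2 h, room temperature, following 15 min enzyme-compound preincubation.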
L3MBTL1 block – qHTS Assay for the Inhibitors of L3MBTL1; 230,000 compounds, 0.66% hits; Potency, µM (top dose mostly 57.1 µM), actives largely listed as inhibitors; AlphaScreen L3MBTL1–H3K9me1 peptide binding; Lethal(3)malignant brain tumor-like protein 1 (Homo sapiens), Q9Y468; note: nearly all actives have a fitted effect of over 60% in size
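First, the protein-peptide complex forms for 30 min at room temperature (L3MBTL1 50 nM, biotinylated H3K9me1 peptide 75 nM). Next, compounds are pin-transferred and incubated 30 min. Finally, AlphaScreen beads are added and read after 30 min.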
Large screens that a line does not name were inactive. Only some compounds are listed: those with a hit (about 12% of all), similar ones and a draw of the others. Calls come from the whole dose curve; as a rule, active = well fitted curve in the direction sought with a large enough effect; inconclusive = small, poorly fitted or top-dose-only effect, or another doubt; inactive = no such curve, though single readings can be large; an effect the other way counts as inactive or inconclusive.

Nc1cc(OC(=O)c2ccc(F)cc2)nn1S(=O)(=O)c1ccccc1	Sfp PPTase inh inconclusive (no result: L3MBTL1 block)
COc1c2ccccc2nc2occc12	none (no result: HP1b binding inh, BAZ2B block, JMJD2A Tudor inh, L3MBTL1 block)
Cc1ccc(OCC(=O)Oc2ccc(C)c(C)c2)cc1	none
O=C(N=C1SC2CS(=O)(=O)CC2N1c1ccccc1)C1CCCCC1 (stereo not given)	none (no result: L3MBTL1 block)
COc1ccc(C(=O)Oc2cc(C(=S)N3CCOCC3)ccc2OC)cc1	JMJD2A Tudor inh inconclusive, G9a block 32µM (no result: L3MBTL1 block)
CCCCNC(=O)/C(=C/c1ccco1)NC(=O)c1ccco1	none
Cc1ccc(C)c(S(=O)(=O)Nc2ccc3oc(C)c(C(=O)O)c3c2)c1	HP1b binding inh 50µM, BAZ2B block 50µM, JMJD2A Tudor inh 50µM, G9a block 40µM (no result: L3MBTL1 block)
COc1ccccc1CN1CC[C@@]2(CCCN(C(=O)c3cc(C(F)(F)F)cc(C(F)(F)F)c3)C2)C1	none (no result: HP1b binding inh, BAZ2B block, JMJD2A Tudor inh, L3MBTL1 block)
COc1cccc(CNC(=O)c2sc3nc(C)cc(C)c3c2-n2cccc2)c1OC	none (no result: Sfp PPTase inh, L3MBTL1 block)
CCNC(=S)NNC(=O)Nc1ccccc1	HP1b binding inh inconclusive, JMJD2A Tudor inh 31.6µM, G9a block 3.16µM (no result: L3MBTL1 block)
COc1ccccc1N1CCN(Cc2ccc(O)c3ncccc23)CC1	BAZ2B block 4.5µM, JMJD2A Tudor inh 13µM, G9a block inconclusive (no result: L3MBTL1 block)
CCN(CC)C(=O)c1ccc2c(=O)n(Cc3cccc(Br)c3)c(=S)[nH]c2c1	none (no result: L3MBTL1 block)
N#C/C(=C\c1ccco1)c1nc2ccccc2s1	BAZ2B block inconclusive, G9a block 8.9µM
Cc1nnc(Sc2cc(NCCCO)c([N+](=O)[O-])c3nonc23)s1	Sfp PPTase inh 3.16µM, HP1b binding inh 12.6µM, JMJD2A Tudor inh 28.2µM, G9a block 5.62µM
COC(=O)C1Cc2c([nH]c3ccccc23)CN1 (stereo not given)	G9a block 40µM
COC(=O)c1[nH]c(C)c(/C(O)=C2\C(=O)C(=O)N(CCN3CCOCC3)C2c2ccccc2OC)c1C (stereo not given)	JMJD2A Tudor inh 50.1µM, G9a block 50.1µM
O=S(=O)(c1ccc(C2=CSC3=NCCN23)cc1)N1CCOCC1	Sfp PPTase inh 56.2µM, G9a block inconclusive
COc1ccc(CC(=O)N2CCN(C(=O)c3ccco3)CC2)cc1	G9a block inconclusive (no result: L3MBTL1 block)
COc1ccc(-n2cc(C(=O)OCc3ccc(Cl)cc3)c3ccccc3c2=O)cc1	none (no result: Sfp PPTase inh, L3MBTL1 block)
O=C(COc1ccc([N+](=O)[O-])cc1)NCc1ccncc1	none
COc1cccc(OC)c1C(=O)Nc1sc2c(c1C(N)=O)CCN(Cc1ccccc1)C2	G9a block 79.4µM
O=C1N(C2CCCC2)C[C@@H]2C[C@@H](c3cccn3-c3nccs3)N3CCC[C@@]123	G9a block 50.1µM
O=C(CN1CCCCCC1)NC(c1ccccc1)c1ccccc1	HP1b binding inh inconclusive, BAZ2B block 79µM, JMJD2A Tudor inh 22µM, G9a block 7.9µM
COc1ccccc1-c1nc(SCC(=O)NCc2ccc(C)cc2)c2c(=O)n(C)c(=O)n(C)c2n1	none (no result: Sfp PPTase inh, L3MBTL1 block)
CC(C)(C)c1ccc(C(=O)Nc2cccc3c(=O)[nH][nH]c(=O)c23)cc1	none
COc1ccc(NC(=O)C2=CC=CN3CCS(=O)(=O)N=C23)c(OC)c1	none (no result: Sfp PPTase inh, BAZ2B block, G9a block)
O=C(C1CC1)N1CCc2cc(S(=O)(=O)NCc3ccccc3)ccc21	none (no result: L3MBTL1 block)
O=C1C(=O)N(Cc2ccco2)C(c2cccs2)/C1=C(\O)c1cccc([N+](=O)[O-])c1 (stereo not given)	Sfp PPTase inh 45µM, L3MBTL1 block inconclusive
COc1ccc(-n2nnnc2SC(C)C(=O)NCC(=O)Nc2ccc(F)c(F)c2F)cc1 (stereo not given)	G9a block 40µM
CCCCN1CCCc2cc(CN(CCCN3CCOCC3)C(=O)Nc3ccc(OCC)cc3)ccc21	HP1b binding inh inconclusive, JMJD2A Tudor inh 13µM, G9a block inconclusive (no result: Sfp PPTase inh, L3MBTL1 block)
CCOC(=O)c1cc2c(=O)n3ccccc3nc2n(CC(C)C)c1=NC(=O)C(C)(C)Oc1ccc(Cl)cc1	none (no result: Sfp PPTase inh, L3MBTL1 block)
